Results reported in PubChem BioAssay.
Results filed as inconclusive are left out. Calls of active or inactive are those of the source.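 How the source made its calls, unless noted: active means efflux inhibition above 0.42, the validation set average plus 4 SD; inconclusive means no clear call, values can overlap the other calls; inactive means the rest.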

Assays:
[1] = rapamycin-like changes in RPL19A-GFP expression – cell-based, S. cerevisiae, multiplex flow cytometry, primary screen (AID 1862; in the data active means percent of DMSO control GFP below about 86%;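 further: lower values mimic rapamycin by blocking the RPL19A rise seen in DMSO cells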); details: S. cerevisiae RPL19A-GFP strain, flow cytometry fluorescence, 3 h; at 10 µM; stronger effect = lower value
[2] = TOR pathway GLN3 branch reporter MEP2-GFP changes – S. cerevisiae, multiplex flow cytometry, primary screen (AID 1867;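 active means GFP response, as percent of the DMSO control, above the screen-wide mean plus 3 SD, about 139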;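 further: median GFP channel fluorescence of barcode-gated MEP2-GFP cells measured by flow cytometry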); details: S. cerevisiae MEP2-GFP strain, 3 h, at 10 µM, stronger effect = higher value, 100% means same as DMSO wells
[3] = TOR pathway RTG branch CIT2 reporter changes – S. cerevisiae, GFP fusion, multiplex flow cytometry, primary screen (AID 1870;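 active means percent response above a set limit, the screen-wide mean plus 3 SD, cut at about 130% in these data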;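 further: barcoded CIT2-GFP strain pooled with four other GFP strains with rapamycin as positive control; median GFP fluorescence per well over plate mean of DMSO wells so 100% = DMSO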); details: S. cerevisiae CIT2-GFP expression, 3 h, at 10 µM, stronger effect = higher value
[4] = TOR pathway LAP4-GFP level changes – S. cerevisiae, multiplex flow cytometry, primary screen (AID 1873;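 active means GFP signal, as percent of the solvent control, above the screen mean plus 3 SD, about 149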); details: S. cerevisiae LAP4-GFP expression, 3 h, at 10 µM, stronger effect = higher value
[5] = yeast AGP1-GFP level changes, GLN3 branch – cell-based, multiplex flow cytometry, S. cerevisiae, primary screen (AID 1887;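 active means GFP signal above the screen-wide mean plus 3 SD, that is over about 124.5% of the solvent control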;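 further: AGP1-GFP fusion strain of S. cerevisiae within a five-strain barcoded multiplex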); details: 3 h, at 10 µM, stronger effect = higher value
[6] = reduced mouse 2C T cell binding to pMHC/ICAM-1 vesicles – MLPCN validation set, flow cytometry, LFA-1/ICAM-1 modulator project, pilot screen (AID 2523;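 active means response below a set limit, under 55% cells CD8-positive and vesicle-bound, and CD8 cells' 90th-percentile brightness under 279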;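 on vesicle binding response: mean PE anti-B7-1 fluorescence of CD8+ cells relative to row control; 100% = QL9-loaded vesicles with DMSO vehicle in the same plate row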); details: 2C mouse CD8+ T cells, at 7 µM, stronger effect = lower value; double positive events: measured here: CD8+/vesicle+ event percentage
[7] = biological target: Integrin beta-1 (Homo sapiens) + Integrin alpha-4 (Homo sapiens) (UniProt P13612+P05556); test: alpha4beta1 integrin LIBS antibody binding reduction – U937 cells, HUTS-21 mAb, flow cytometry, validation set, VLA-4 allosteric modulator project, pilot screen (AID 2674;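 active means inhibition above 50%, about 3 SD of the validation set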;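 further: antibody binding induced by the VLA-4 ligand LDV present at three times its Kd; 0% = LDV ligand with antibody and no compound and 100% = antibody without LDV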); details: HUTS-21 LIBS mAb binding, at 6.7 µM, stronger effect = higher value, binding induced by LDV ligand
[8] = calorie-restriction mimetic ROS inhibitors, yeast – validation compound set, pilot screen (AID 2706;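 active means superoxide response below 65% of plate, a cut near 3 SD across the whole screen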;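 further: yeast exposed to compound for one week at 30 degrees C before staining; 100% = mean of all compound wells on the same plate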); details: S. cerevisiae aging, superoxide DHE fluorescence; at 10 µM; stronger effect = lower value
[9] = biological target: Beta-adrenergic receptor kinase 1 (Homo sapiens) (UniProt P25098); test: GRK2 binders displacing RNA aptamer, biochemical, validation, human GRK2, bead flow cytometry (AID 488806;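 active means aptamer binding inhibition above 30%, about 3 SD of noise from non-fluorescent compounds; inactive means inhibition at or below 30%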); details: bead-bound GRK2, FAM-aptamer displacement, at 10 µM, stronger effect = higher value
[10] = biological target: Beta-2 adrenergic receptor (Homo sapiens) (UniProt P07550); test: agonist-induced loss of surface beta2AR – cell-based, FAP fluorogen, flow cytometry, validation set, pilot screen (AID 504459;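 active means percent response above 42, roughly 3 SD of non-fluorescent test compounds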;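 further: agonist-driven loss of surface beta2AR via internalization measured by FAP dye flow cytometry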); details: Am2.2-beta2AR cells, at 10 µM, stronger effect = higher value
[11] = biological target: AP-2 complex subunit beta (Homo sapiens) (UniProt P63010); test: beta-arrestin/AP2 interaction blockers – biochemical, validation set, GST-AP2 beads, flow cytometry, pilot screen (AID 504541;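 active means inhibition above 54%, about 3 SD of non-fluorescent compounds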;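 further: AP2 carries R879A mutation and is captured from E. coli lysate; bead-bound FITC arrestin peptide fluorescence measuring arrestin peptide binding to AP2; 0% = DMSO wells and 100% = excess unlabeled arrestin peptide control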); details: FITC arrestin peptide, at 10 µM, stronger effect = higher value, AP2 beta2 appendage fragment, R879A mutant
[12] = cytosolic pH regulators acting via V-ATPase – S. cerevisiae, pHLuorin, HTS validation (AID 504600; in the data active means response above about 15%;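 further: plate controls were DMSO for no effect and reference compound for full effect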); details: V-ATPase proton transport, at 10 µM, stronger effect = higher value
[13] = tested on: anti-desmoglein-3 scFv antibody binding to human DSG3; test: blockers of pathogenic pemphigus antibody–desmoglein-3 binding – biochemical, validation compound set, bead-based, flow cytometry, pilot screen (AID 588368;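 active means binding below the plate cutoff, the plate median minus 3 SD, with a reading above zero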;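 further: signal is the median channel fluorescence of bead-bound GFP antibody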); details: Protein G beads, DSG3-Fc, scFv-GFP binding, at 10 µM, stronger effect = lower value
[14] = Nile Red efflux blockade in pump-expressing yeast – validation compound set, multiplex, phenotypic, pilot screen (AID 588506);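 further: Nile Red retained in cells so higher fluorescence means more efflux inhibition; 0 = negative control wells and 1 = enniatin B 25 µM full block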; details: S. cerevisiae pump-expressing triplex, Nile Red efflux flow cytometry; at 10 µM; stronger effect = higher value; the pumps come from Candida albicans
[15] = biological target: ATP-binding cassette sub-family B member 6 (Homo sapiens) (UniProt Q9NP58); test: blockers of ABCB6-driven porphyrin uptake – K562-ABCB6 cells, flow cytometry, validation set, pilot screen (AID 588550;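 active means inhibition above the screen-wide mean plus 3 SD, about 51%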;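 further: 0% = DMSO wells and 100% = benzethonium chloride 70 µM positive control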); details: K562-ABCB6 porphyrin accumulation, 1 h, at 10 µM, stronger effect = higher value
[16] = AML differentiation inducers, ER-HoxA9 marrow cells – cell-based, GFP/MAC1 double positive, flow cytometry, validation set, primary screen (AID 588685;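 active means differentiation response of at least 50%, scaled between solvent and reference control, from cells with both markers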;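 further: compound exposure lasts four days before antibody staining and flow analysis; 0% = DMSO wells and 100% = 5 µM fulvestrant positive control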); details: stronger effect = higher value, normalized: vehicle 0, fulvestrant 100

AP-2 complex subunit beta (Homo sapiens), sequence (P63010 whole entry, looked up, the tested form may be a part, one chain of several): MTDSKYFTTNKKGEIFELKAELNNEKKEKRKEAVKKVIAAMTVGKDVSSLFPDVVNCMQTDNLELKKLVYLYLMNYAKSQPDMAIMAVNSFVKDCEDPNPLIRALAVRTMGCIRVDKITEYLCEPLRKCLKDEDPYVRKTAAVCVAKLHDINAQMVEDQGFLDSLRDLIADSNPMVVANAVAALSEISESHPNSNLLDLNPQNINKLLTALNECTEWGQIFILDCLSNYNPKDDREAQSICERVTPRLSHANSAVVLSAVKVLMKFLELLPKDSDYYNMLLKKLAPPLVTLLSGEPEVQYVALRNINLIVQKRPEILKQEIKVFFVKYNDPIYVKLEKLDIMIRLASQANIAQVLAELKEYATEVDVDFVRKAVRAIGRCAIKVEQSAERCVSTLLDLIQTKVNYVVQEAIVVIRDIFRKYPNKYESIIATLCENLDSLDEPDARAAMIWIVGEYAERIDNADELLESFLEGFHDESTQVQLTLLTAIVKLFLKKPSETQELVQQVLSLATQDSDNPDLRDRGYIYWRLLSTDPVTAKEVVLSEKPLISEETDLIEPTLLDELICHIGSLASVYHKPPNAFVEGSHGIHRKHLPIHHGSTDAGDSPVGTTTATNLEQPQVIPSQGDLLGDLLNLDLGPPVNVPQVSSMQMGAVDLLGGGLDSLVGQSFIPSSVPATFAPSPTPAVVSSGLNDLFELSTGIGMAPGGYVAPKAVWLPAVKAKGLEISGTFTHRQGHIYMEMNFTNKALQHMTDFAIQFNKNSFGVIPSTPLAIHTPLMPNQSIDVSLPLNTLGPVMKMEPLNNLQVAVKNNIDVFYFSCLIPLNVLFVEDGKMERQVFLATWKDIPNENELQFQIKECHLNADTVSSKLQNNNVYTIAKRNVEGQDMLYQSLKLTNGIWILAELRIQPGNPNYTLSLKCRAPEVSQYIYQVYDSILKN
Integrin beta-1 (Homo sapiens) + Integrin alpha-4 (Homo sapiens), sequence (P05556 whole entry, looked up): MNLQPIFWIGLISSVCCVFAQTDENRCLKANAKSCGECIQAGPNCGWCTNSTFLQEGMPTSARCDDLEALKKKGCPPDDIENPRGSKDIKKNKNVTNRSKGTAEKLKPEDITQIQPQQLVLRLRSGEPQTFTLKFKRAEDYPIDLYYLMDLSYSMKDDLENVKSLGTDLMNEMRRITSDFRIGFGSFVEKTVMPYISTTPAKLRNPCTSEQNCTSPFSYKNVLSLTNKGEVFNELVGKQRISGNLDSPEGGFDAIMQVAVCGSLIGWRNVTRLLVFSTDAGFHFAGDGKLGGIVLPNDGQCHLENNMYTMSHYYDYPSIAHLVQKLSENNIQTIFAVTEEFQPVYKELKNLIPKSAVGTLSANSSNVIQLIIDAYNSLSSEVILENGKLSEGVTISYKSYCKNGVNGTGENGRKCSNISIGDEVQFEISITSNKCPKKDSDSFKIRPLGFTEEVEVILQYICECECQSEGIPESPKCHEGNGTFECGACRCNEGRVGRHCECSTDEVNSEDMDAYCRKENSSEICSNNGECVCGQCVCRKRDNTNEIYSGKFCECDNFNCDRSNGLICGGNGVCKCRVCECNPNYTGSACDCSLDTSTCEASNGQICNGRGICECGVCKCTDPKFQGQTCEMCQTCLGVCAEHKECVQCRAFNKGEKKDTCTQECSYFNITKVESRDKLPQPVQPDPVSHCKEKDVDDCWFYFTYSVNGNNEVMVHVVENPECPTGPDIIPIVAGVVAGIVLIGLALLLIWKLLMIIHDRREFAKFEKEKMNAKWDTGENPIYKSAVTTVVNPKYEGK
Integrin beta-1 (Homo sapiens) + Integrin alpha-4 (Homo sapiens), sequence (P13612 whole entry, looked up): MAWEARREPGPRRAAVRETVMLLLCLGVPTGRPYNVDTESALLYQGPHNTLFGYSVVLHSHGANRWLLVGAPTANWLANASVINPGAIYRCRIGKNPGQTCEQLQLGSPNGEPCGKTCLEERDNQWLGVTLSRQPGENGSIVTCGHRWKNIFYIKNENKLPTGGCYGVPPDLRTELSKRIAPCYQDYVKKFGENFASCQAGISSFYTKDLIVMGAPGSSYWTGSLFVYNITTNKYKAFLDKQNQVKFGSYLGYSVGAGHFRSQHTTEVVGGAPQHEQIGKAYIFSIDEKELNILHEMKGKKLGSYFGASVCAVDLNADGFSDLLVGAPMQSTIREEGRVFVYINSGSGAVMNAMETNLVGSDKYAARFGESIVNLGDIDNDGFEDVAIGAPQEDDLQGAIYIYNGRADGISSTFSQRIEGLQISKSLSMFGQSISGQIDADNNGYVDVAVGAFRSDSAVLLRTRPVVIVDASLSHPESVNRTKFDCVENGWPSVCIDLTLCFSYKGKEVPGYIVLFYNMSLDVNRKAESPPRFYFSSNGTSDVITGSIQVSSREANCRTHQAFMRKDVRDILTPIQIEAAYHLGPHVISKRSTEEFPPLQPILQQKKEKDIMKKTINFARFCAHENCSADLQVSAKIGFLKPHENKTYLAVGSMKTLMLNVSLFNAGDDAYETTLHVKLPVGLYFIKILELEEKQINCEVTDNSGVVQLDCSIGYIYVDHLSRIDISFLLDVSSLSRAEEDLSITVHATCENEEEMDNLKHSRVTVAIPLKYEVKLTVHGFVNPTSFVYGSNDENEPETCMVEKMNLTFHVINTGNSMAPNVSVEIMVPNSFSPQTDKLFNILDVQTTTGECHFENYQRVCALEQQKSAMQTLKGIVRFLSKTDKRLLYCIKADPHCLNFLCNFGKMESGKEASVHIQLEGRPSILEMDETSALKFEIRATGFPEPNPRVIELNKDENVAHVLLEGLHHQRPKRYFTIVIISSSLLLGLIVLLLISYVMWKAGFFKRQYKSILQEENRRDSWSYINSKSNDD
Beta-adrenergic receptor kinase 1 (Homo sapiens), sequence (P25098 whole entry, looked up): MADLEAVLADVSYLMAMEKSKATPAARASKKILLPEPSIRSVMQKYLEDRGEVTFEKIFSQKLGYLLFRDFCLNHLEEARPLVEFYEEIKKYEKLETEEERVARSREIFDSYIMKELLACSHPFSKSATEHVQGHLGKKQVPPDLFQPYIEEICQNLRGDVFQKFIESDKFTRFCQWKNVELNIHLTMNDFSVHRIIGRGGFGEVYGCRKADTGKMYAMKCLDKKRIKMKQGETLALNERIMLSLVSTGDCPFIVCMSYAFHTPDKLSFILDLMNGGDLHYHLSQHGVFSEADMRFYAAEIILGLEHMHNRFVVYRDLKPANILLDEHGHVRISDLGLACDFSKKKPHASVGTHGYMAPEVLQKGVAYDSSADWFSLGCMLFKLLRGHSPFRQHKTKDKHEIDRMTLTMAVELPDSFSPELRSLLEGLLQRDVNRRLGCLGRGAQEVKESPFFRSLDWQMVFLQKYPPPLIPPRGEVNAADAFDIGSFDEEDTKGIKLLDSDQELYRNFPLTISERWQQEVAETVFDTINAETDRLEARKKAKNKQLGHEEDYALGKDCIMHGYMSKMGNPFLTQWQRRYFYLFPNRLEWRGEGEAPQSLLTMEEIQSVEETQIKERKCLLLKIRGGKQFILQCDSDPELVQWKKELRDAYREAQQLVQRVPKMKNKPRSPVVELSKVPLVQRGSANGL
Beta-2 adrenergic receptor (Homo sapiens), sequence (P07550 whole entry, looked up): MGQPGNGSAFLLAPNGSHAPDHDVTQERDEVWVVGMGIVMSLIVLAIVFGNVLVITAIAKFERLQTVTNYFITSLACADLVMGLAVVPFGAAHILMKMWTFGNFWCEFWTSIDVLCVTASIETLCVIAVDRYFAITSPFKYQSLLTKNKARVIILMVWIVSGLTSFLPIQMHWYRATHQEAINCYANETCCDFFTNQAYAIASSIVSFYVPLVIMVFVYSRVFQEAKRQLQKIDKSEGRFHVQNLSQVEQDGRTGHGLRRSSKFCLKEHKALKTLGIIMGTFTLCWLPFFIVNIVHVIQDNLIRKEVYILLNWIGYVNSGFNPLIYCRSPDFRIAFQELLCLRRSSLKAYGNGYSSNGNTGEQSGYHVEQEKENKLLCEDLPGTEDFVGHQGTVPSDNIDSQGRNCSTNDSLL
ATP-binding cassette sub-family B member 6 (Homo sapiens), sequence (Q9NP58 whole entry, looked up): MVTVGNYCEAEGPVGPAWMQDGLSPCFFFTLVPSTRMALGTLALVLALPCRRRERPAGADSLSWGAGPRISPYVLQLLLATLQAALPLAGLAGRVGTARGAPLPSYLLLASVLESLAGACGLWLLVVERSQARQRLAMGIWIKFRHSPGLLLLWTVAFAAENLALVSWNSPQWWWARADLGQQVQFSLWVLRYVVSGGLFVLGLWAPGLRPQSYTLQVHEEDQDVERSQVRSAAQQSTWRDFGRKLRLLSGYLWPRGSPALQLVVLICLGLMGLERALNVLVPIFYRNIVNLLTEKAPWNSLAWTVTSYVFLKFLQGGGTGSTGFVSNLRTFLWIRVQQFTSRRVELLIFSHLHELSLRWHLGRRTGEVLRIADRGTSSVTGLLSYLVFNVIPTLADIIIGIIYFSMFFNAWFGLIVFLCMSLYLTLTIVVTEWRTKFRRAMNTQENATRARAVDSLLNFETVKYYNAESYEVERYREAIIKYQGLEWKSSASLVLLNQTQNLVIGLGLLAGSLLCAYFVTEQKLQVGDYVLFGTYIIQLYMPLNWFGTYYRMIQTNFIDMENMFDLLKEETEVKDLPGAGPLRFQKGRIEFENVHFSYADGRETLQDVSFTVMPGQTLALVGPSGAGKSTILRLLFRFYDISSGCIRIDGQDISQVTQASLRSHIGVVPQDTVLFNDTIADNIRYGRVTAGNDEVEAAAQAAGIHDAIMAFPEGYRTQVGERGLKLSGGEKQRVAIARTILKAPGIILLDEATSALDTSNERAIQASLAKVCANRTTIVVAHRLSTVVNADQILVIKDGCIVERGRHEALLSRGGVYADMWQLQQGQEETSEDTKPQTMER

Structure (SMILES)	percent of DMSO control GFP [1]	GFP response vs DMSO [2]	percent response of DMSO control [3]	GFP response vs DMSO [4]	GFP response, % of DMSO [5]	double positive events [6] [%]	vesicle binding response [6]	inhibition [7]	superoxide response (% of plate) [8]	aptamer binding inhibition [9]	response [10]	inhibition [11]	response [12]	binding (% of control) [13]	efflux inhibition (fraction of control) [14]	inhibition [15]	differentiation response [16]
Cc1ccc2c(CC(=O)O)coc2c1	104% (inactive)	94.1% (inactive)	109% (inactive)	73% (inactive)	95.4% (inactive)	61.6	132% (inactive)	-0.45% (inactive)	107% (inactive)	13% (inactive)	-1.64% (inactive)	0.71% (inactive)	-0.96% (inactive)	95.5% (inactive)	0.02 (inactive)	13% (inactive)	0.24% (inactive)
CC(C)C[C@H]1C(=O)N2CCC[C@H]2[C@]2(O)O[C@](NC(=O)[C@@H]3C=C4c5cccc6[nH]c(Br)c(c56)CC4N(C)C3)(C(C)C)C(=O)N12 (stereo partly drawn)	106% (inactive)	105% (inactive)	99.7% (inactive)	102% (inactive)	104% (inactive)	49.2	107% (inactive)	-7.79% (inactive)	97.8% (inactive)	0% (inactive)	-5.85% (inactive)	-3.14% (inactive)	3.49% (inactive)	99.8% (inactive)	0.58 (active)	-91% (inactive)	1.28% (inactive)
COC(=O)CSc1nc2ccc(N)cc2s1	104% (inactive)	103% (inactive)	104% (inactive)	95.3% (inactive)	97.8% (inactive)	64.4	189% (inactive)	-3.57% (inactive)	110% (inactive)	-1% (inactive)	5.1% (inactive)	4.01% (inactive)	-1.65% (inactive)	92% (inactive)	0.02 (inactive)	-5% (inactive)	12% (inactive)
CC1=C(/C=C/C(C)=C/C=C/C(C)=C/C(=O)O)C(C)(C)CCC1	106% (inactive)	106% (inactive)	103% (inactive)	125% (inactive)	121% (inactive)	62.6	194% (inactive)	-2.82% (inactive)	93.6% (inactive)	1% (inactive)	-11.2% (inactive)	-5.9% (inactive)	-0.05% (inactive)	101% (inactive)	0.04 (inactive)	-2% (inactive)	-6.96% (inactive)
CCC(=O)Oc1ccc(C(=O)Nc2ccc([N+](=O)[O-])cc2)cc1	87.8% (inactive)	148% (active)	90% (inactive)	82.5% (inactive)	80.8% (inactive)	61.8	195% (inactive)	-0.33% (inactive)	88.4% (inactive)	5% (inactive)	4.9% (inactive)	15.9% (inactive)	-4.69% (inactive)	100% (inactive)	-0.38 (inactive)	14% (inactive)	-6.55% (inactive)
CC(=O)OCC#CCSc1nc2ccccc2n1C	97.6% (inactive)	89.7% (inactive)	96.7% (inactive)	103% (inactive)	92.9% (inactive)	57.8	163% (inactive)	-8.62% (inactive)	95% (inactive)	2% (inactive)	7.19% (inactive)	14.1% (inactive)	2.63% (inactive)	94.9% (inactive)	-0.21 (inactive)	12% (inactive)	-7.2% (inactive)
O=C1c2ccccc2N2C(=O)c3ccccc3C2N1Cc1ccco1 (stereo not drawn)	104% (inactive)	104% (inactive)	110% (inactive)	103% (inactive)	89.8% (inactive)	61	140% (inactive)	-2.43% (inactive)	95.6% (inactive)	0% (inactive)	-16.2% (inactive)	-5.51% (inactive)	-3.39% (inactive)	99.6% (inactive)	0.03 (inactive)	-8% (inactive)	-1.65% (inactive)
NC(N)=N/N=C/c1c(Cl)cccc1Cl	102% (inactive)	105% (inactive)	105% (inactive)	101% (inactive)	108% (inactive)	67.2	169% (inactive)	-11.8% (inactive)	81.5% (inactive)	-4% (inactive)	-0.34% (inactive)	5.82% (inactive)	-3.91% (inactive)	99.4% (inactive)	-0.085 (inactive)	-5% (inactive)	-13.3% (inactive)
CC1(C)c2ccccc2N2CC(=O)NC21/C=C/c1ccco1 (stereo not drawn)	101% (inactive)	113% (inactive)	110% (inactive)	100% (inactive)	96.2% (inactive)	64.1	87.6% (inactive)	-23.9% (inactive)	109% (inactive)	0% (inactive)	5.81% (inactive)	-7.94% (inactive)	-1.22% (inactive)	107% (inactive)	-0.16 (inactive)	-36% (inactive)	-3.11% (inactive)
